Assay outcomes as filed in PubChem BioAssay.
ID4 binder: binds human ID4 protein on microarray; small molecule microarray, Flag-ID4 binding, fluorescence F/B; calls only; hit rate 1.2% among 31,000; AID 624137; call rule not given here;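 note: a binder raises fluorescence above local background on the spot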
Target sequence (P47928 whole entry, looked up): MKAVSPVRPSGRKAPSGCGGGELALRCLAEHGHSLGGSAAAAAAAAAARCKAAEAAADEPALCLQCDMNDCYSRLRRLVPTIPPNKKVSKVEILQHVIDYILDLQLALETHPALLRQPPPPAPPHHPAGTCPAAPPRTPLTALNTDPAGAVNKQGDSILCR
STK33 kin inh: human STK33 kinase inhibition; Q9BYT3; ADP-Glo luminescence, MBP substrate; inhibition, % at 12.5 µM; hit rate 0.44% among 27,000; AID 2322; in the data active = inhibition above about 20%; inconclusive = no clear call, values can overlap the other calls
An asterisk follows results filed as active. Sampled rows, rich in hits. Any-hit rate of the full collection: about 1.3%.

How did Cc1ccc(S(=O)(=O)Nc2ccccc2-c2nc3ccccc3c(=O)o2)cc1 do in these assays?
ID4 binder: inactive; STK33 kin inh: 1

What do the screens show for `Cn1cnc2c(NCc3ccccc3)nc(NCCO)nc21`?
ID4 binder: inactive; STK33 kin inh: 4

Results for C[C@@H]1CN([C@@H](C)CO)C(=O)Cc2cc(NC(=O)Cc3ccccc3)ccc2O[C@H]1CN(C)C(=O)Nc1ccccc1 ?
ID4 binder: active

What do the screens show for `C[C@H](CO)N1C[C@H](C)[C@@H](CN(C)C(=O)Nc2ccccc2)Oc2ccc(NC(=O)Cn3cnnn3)cc2CC1=O`?
ID4 binder: active

How did CC(C)OC(=O)C(C)Sc1ncnc2scc(-c3ccc(Br)cc3)c12 (stereo not drawn) do in these assays?
ID4 binder: inactive; STK33 kin inh: -1

How did COc1ccccc1-n1c(CN2C(=O)c3ccccc3C2=O)nc2ccccc2c1=O do in these assays?
ID4 binder: inactive; STK33 kin inh: 2

What do the screens show for `N#CC(C#N)=C(N)/C(C#N)=C/c1cc(O)c(O)c(O)c1`?
ID4 binder: inactive; STK33 kin inh: 20*

How did O=c1cc(-c2ccc(O)c(O)c2)oc2cc(O)cc(O)c12 do in these assays?
STK33 kin inh: 78*

What do the screens show for `COC(OC)C1Nc2ccccc2C(=O)N1c1cccc(C(F)(F)F)c1` (stereo not drawn)?
ID4 binder: inactive

Results for Cc1c(O)cc(O)c2c1OC(c1ccccc1)CC2=O (stereo not drawn) ?
ID4 binder: inactive; STK33 kin inh: 5

What do the screens show for `CCCC(=O)Nc1ccc2c(c1)OC[C@@H](C)N(CCc1ccccc1)C[C@@H](C)[C@H](OC)CN(C)C2=O`?
ID4 binder: inactive

What do the screens show for `Cc1ccccc1NC(=O)c1ccc(C)c(S(=O)(=O)Nc2cc([N+](=O)[O-])ccc2C)c1`?
ID4 binder: active; STK33 kin inh: -2

What do the screens show for `CCOC(=O)c1cnc(S/C=C/C(=O)c2ccc(C)cc2)nc1N`?
STK33 kin inh: 2

Results for CCN(CC(=O)Nc1cccc(C(F)(F)F)c1)S(=O)(=O)c1ccc(C)cc1 ?
ID4 binder: inactive; STK33 kin inh: -3

How did O=S(=O)(N[C@@H]1CCCN(Cc2cccc(OCCO)c2)C1)c1ccc(Cl)c(Cl)c1 do in these assays?
STK33 kin inh: 0

Results for COC(=O)c1ccccc1NC(=O)CNC(=O)c1ccccc1 ?
ID4 binder: inactive; STK33 kin inh: -3

Results for COc1ccc([Si](C)(C)[C@H]2[C@H](CCO)O[C@@]3(C(=O)N(Cc4cccc(NC(C)=O)c4)c4ccccc43)[C@@H]2C)cc1 ?
ID4 binder: inactive; STK33 kin inh: 38*

How did COC(=O)C(Cc1c[nH]c2ccccc12)NC(=O)C(NC(=O)C(C)NC(=O)/C=C/C(=O)O)C(C)c1c[nH]c2ccccc12 (stereo not drawn) do in these assays?
ID4 binder: inactive; STK33 kin inh: 154*

Results for COc1ccc(NCC(O)Cn2ccc3ccccc32)cc1 (stereo not drawn) ?
ID4 binder: inactive; STK33 kin inh: -2

How did CC(C)(C)c1cc(/C=C(\C#N)C(N)=S)cc(C(C)(C)C)c1O do in these assays?
ID4 binder: inactive; STK33 kin inh: 12

Results for OCc1nc2ccccc2n1CC(O)Cn1ccc2ccccc21 (stereo not drawn) ?
ID4 binder: inactive; STK33 kin inh: -2

Results for C[C@H](CO)N1C[C@H](C)[C@@H](CN(C)C(=O)c2ccncc2)Oc2cc(C3=CCCC3)ccc2S1(=O)=O ?
ID4 binder: active

Results for COc1ccc([Si](C)(C)[C@@H]2[C@@H](CCO)O[C@]3(C(=O)N(Cc4ccc(N5CCOC5=O)cc4)c4ccccc43)[C@H]2C)cc1 ?
STK33 kin inh: 20*

How did O=c1[nH]c(C2=C(O)Cn3c2nc(=O)c2ccccc23)nc2ccccc12 do in these assays?
STK33 kin inh: 3

What do the screens show for `COc1ccc(OC)c(/C=C/C(=O)O)c1`?
ID4 binder: inactive; STK33 kin inh: 3

Results for CCOC(=O)c1c(CSc2cccc3cccnc23)nc2c3ccccc3ccn12 ?
ID4 binder: inactive; STK33 kin inh: inconclusive

Results for Cc1ccc(-c2ccc(CCC(=O)O)n2-c2ccc(N(C)C)cc2)cc1 ?
ID4 binder: inactive; STK33 kin inh: -9

What do the screens show for `COc1cc(S(=O)(=O)n2nnc3ccccc32)c(OC)cc1Cl`?
ID4 binder: active; STK33 kin inh: 2

Results for O=C(Nc1ccc(NS(=O)(=O)c2cccc(C(=O)Nc3ccc(Br)cc3)c2)cc1)c1ccccc1 ?
ID4 binder: inactive; STK33 kin inh: 2

Results for COc1ccc(-c2nc(Nc3nc(C)cc(C)n3)n[nH]2)cc1OC ?
ID4 binder: active; STK33 kin inh: -1

How did COc1ccc(-n2c(SCC(N)=O)nnc2-c2cccs2)cc1 do in these assays?
ID4 binder: inactive; STK33 kin inh: 2

Results for CN(C)CCCC[C@@H]1NC(=O)[C@@H]2C[C@H](C(=O)O)[C@H](c3cccc(OCCO)c3)N2C1=O ?
STK33 kin inh: 0

Results for COc1ccc(-c2cc(=O)c3c(O)cc(O)cc3o2)cc1 ?
STK33 kin inh: 25*

What do the screens show for `Nc1nc(SCC(=O)N2CCc3ccccc32)n[nH]1`?
ID4 binder: inactive; STK33 kin inh: 0

How did CNc1ccccc1C(=O)OC1OC(C)C(O)C(O)C1O (stereo not drawn) do in these assays?
ID4 binder: active; STK33 kin inh: 0

Results for Cc1cc(O)c2c(c1)C(=O)c1cccc(O)c1C2=O ?
ID4 binder: inactive; STK33 kin inh: 5

What do the screens show for `CCN(CC(=O)Nc1ccccc1C)S(=O)(=O)c1ccc(Br)cc1`?
ID4 binder: inactive; STK33 kin inh: -3

How did Cc1cc(C)n(CC(O)Cn2ccc3ccccc32)n1 (stereo not drawn) do in these assays?
ID4 binder: active; STK33 kin inh: -2

Results for O=S(=O)(/C=C/c1ccccc1)Nc1ccccc1 ?
STK33 kin inh: 1

What do the screens show for `Cn1c(SCC(=O)Nc2ccnc3ccccc23)nnc1-c1ccncc1`?
ID4 binder: active; STK33 kin inh: -2

How did O=c1c(-c2c(O)cc(O)c3c(=O)cc(-c4ccc(O)cc4)oc23)c(-c2ccc(O)cc2)oc2cc(O)cc(O)c12 do in these assays?
STK33 kin inh: 3

What do the screens show for `O=C(COc1cccc(C(F)(F)F)c1)NCc1ccco1`?
ID4 binder: inactive; STK33 kin inh: -1

How did C[C@@H]1CN([C@@H](C)CO)C(=O)Cc2cc(NS(=O)(=O)c3ccccc3)ccc2O[C@H]1CN(C)C(=O)Nc1ccccc1 do in these assays?
ID4 binder: active

How did CS(=O)(=O)N1CCN(C(=S)NCc2ccco2)CC1 do in these assays?
ID4 binder: inactive; STK33 kin inh: -3
